From PubChem
CtBP-E1A inh = blocks the CtBP interaction with E1A | activity change, % (concentration not given with the values) | 340,000 tested, 0.49% active | AlphaScreen GST-E1A/His-CtBP binding, 1536-well; active compounds read low | AID 651724; in the data active means activity change below about -65%; inconclusive means mostly about -30% to -63%; further: on the % scale 0 is the no-effect control and ±100 the full control effect
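AlphaScreen with 125 nM GST-E1A and 125 nM His-CtBP (5X stocks) in Tris pH 8.0, 300 mM NaCl, BSA, Tween 20, TCEP. Compounds preincubated 2 h at 37 deg C, then glutathione donor/nickel acceptor beads added for 1 h at 37 deg C in dark.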
Gal4-VP16 FLuc = inhibits Gal4-VP16 luciferase reporter, ROR gamma counter-screen; Drosophila S2 Gal4-VP16 UAS-luciferase, luminescence, 20 h; Potency, µM (titrated, usually from 53.6 µM), for the others: at the top dose activity, negative = inhibition, hits mostly inhibitors; 310,000 tested, 3.5% active; AID 2546;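 further: Gal4-VP16 expression switched on by copper sulfate through the metallothionein promoter; potency means the concentration at half of the fitted maximal effect; on the % scale 0 is the no-effect control and ±100 the full control effect; nearly all actives have a fitted effect of over 50% in size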
Six1-Eya2 blk = blocks human Six1 binding to Eya2 | Q15475+O00167 | activity change, % (concentration not given with the values) | AlphaScreen GST-Six1/His-Eya2 binding, biochemical; active compounds read low | 360,000 tested, 0.56% active; in the data active means activity change below about -65%; inconclusive means mostly about -30% to -63%; further: on the % scale 0 is the no-effect control and ±100 the full control effect
Target sequence (O00167 whole entry, looked up): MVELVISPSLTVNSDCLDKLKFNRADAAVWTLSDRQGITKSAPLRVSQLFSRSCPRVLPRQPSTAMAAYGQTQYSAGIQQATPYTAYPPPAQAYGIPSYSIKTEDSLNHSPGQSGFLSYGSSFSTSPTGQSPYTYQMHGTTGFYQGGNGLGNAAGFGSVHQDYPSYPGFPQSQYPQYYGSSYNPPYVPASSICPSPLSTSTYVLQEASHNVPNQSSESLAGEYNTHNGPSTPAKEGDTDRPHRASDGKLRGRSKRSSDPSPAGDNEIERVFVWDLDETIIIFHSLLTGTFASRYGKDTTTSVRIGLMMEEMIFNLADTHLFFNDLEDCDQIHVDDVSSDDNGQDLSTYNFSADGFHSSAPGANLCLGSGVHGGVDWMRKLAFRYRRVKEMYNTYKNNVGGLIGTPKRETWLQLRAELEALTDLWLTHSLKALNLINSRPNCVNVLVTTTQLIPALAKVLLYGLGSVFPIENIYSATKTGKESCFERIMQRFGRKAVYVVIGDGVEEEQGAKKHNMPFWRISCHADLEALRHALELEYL
Target sequence (Q15475 whole entry, looked up): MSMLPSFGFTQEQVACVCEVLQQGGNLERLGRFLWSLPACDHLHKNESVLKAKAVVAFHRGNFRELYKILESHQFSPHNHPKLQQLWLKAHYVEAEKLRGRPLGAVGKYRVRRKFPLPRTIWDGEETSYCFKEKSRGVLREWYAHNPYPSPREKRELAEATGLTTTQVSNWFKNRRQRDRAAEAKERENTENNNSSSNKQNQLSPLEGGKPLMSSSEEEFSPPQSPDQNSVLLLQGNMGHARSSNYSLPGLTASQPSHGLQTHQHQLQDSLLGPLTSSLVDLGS
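GST-Six1 + His-Eya2 (5X stock: 250/500 nM); Tris pH 8.0, 300 mM NaCl, 0.05% BSA, 0.02% Tween 20; GSH donor/Ni acceptor beads; 1 h 37 °C dark; AlphaScreen readout.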
p53 reactivator = restores transcriptional activity of mutant p53; 320,000 tested, 0.063% active; AID 504706; H1299 p53-A138V BP100-luciferase reporter, luminescence, 24 h; Potency, µM (series often up to 92.2 µM), for the others: top-dose activity change, positive = activation, usual class: activators; further: potency means the concentration at half of the fitted maximal effect; % of control where 0% means no effect; nearly all actives have a fitted effect of over 45% in size
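p53-null H1299 cells stably carrying temperature-sensitive p53-A138V and a BP100-luciferase reporter were pinned with compounds (4-point, 1:5 series) and held 24 hrs at 37 deg C. Luminescence was read 10 min after detection reagent.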
RORg inh = ROR gamma (mouse) transcription inhibition; Drosophila S2 Gal4-RORgamma UAS-luciferase reporter, 20 h; Potency, µM (series often up to 53.6 µM), for the others: top-dose activity change, negative = inhibition, most hits filed as inhibitors; 310,000 tested, 5.4% active; AID 2551; further: potency means the concentration at half of the fitted maximal effect; on the % scale 0 is the no-effect control and ±100 the full control effect; nearly all actives have a fitted effect of over 60% in size
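A Gal4/UAS one-hybrid system in insect cells: metallothionein-promoter Gal4–ROR gamma fusion plus Photinus luciferase reporter. Copper sulfate 700 uM final, 20 hr ambient incubation, luminescent detection after 10 min with reagent.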
Active calls of the source: *; [ ] = another dose, or the depositor's remark. A selection: hits, their analogues and other compounds. The true share with any hit is near 5.4%. Unless noted, the call rests on the fitted dose curve; in most records, active means well fitted curve in the direction sought with a large enough effect; inconclusive means small, poorly fitted or top-dose-only effect, or another doubt; inactive means no such curve, though single readings can be large; an effect the other way counts as inactive or inconclusive.

Results for CC(/C=C/c1ccc(N(C)C)cc1)=N\N=C(/N)SC1CC(=O)N(c2ccc(C(=O)O)cc2)C1=O (configuration not stated) ?
CtBP-E1A inh: -5.6; Gal4-VP16 FLuc: 2.24µM*; Six1-Eya2 blk: -10.1; p53 reactivator: inconclusive; RORg inh: 0.794µM*

Results for CCn1ncc(C2=NOC(C(=O)Nc3ccc(C)cc3)C2)c1C (configuration not stated) ?
CtBP-E1A inh: 1.6; Gal4-VP16 FLuc: -10.2%; Six1-Eya2 blk: -0.4; p53 reactivator: -2.3%; RORg inh: 22.5%

What do the screens show for `N/C(=N\c1nc2ccccc2o1)NC(=O)c1ccc(F)cc1`?
CtBP-E1A inh: -2.2; Gal4-VP16 FLuc: 5.62µM*; Six1-Eya2 blk: 7.8; p53 reactivator: inconclusive; RORg inh: 2.51µM*

How did COCc1n[nH]c(=S)n1-c1ccccc1 do in these assays?
CtBP-E1A inh: -3.6; Gal4-VP16 FLuc: 1.2%; Six1-Eya2 blk: -2.4; p53 reactivator: 9.1%; RORg inh: -11.2%

How did Cc1nn(C(C)C(=O)NC(C)CCc2ccccc2)c(=O)c2cc3occc3n12 (configuration not stated) do in these assays?
CtBP-E1A inh: -4.5; Gal4-VP16 FLuc: 0.0%; Six1-Eya2 blk: 0.2; p53 reactivator: 1.5%; RORg inh: 15.5%

Results for O=C(Nc1nnc(-c2ccc(Br)cc2)o1)c1ccco1 ?
CtBP-E1A inh: -7.5; Six1-Eya2 blk: -13.8; p53 reactivator: 9.5%

How did COC(=O)c1ccc2nc(-c3cccc(N)c3)cn2c1 do in these assays?
CtBP-E1A inh: 23.6; Gal4-VP16 FLuc: 7.94µM*; Six1-Eya2 blk: 23.5; p53 reactivator: -8.8%; RORg inh: 6.31µM*

How did COc1cccc(N2CCN(C(=S)Nc3ccc(C)cc3C)CC2)c1 do in these assays?
Gal4-VP16 FLuc: -16.6%; Six1-Eya2 blk: -2.1; RORg inh: 5.62µM*

Results for CC(C)c1ccc(-c2nc3ccccc3s2)cc1 ?
CtBP-E1A inh: 31.9; Gal4-VP16 FLuc: 2µM*; Six1-Eya2 blk: 8.0; p53 reactivator: -7.7%; RORg inh: inconclusive

What do the screens show for `COc1ccc(CCNC(=S)NC(=O)c2cc(OC)c(OC)c(OC)c2)cc1OC`?
CtBP-E1A inh: 0.5; Gal4-VP16 FLuc: -3.0%; Six1-Eya2 blk: -17.2; p53 reactivator: 1.3%; RORg inh: -40.3%

Results for Cc1cccc(CSc2cn(CC(=O)N3CCOCC3)c3ccccc23)c1 ?
CtBP-E1A inh: -1.3; Gal4-VP16 FLuc: -3.3%; Six1-Eya2 blk: -4.9; p53 reactivator: inconclusive; RORg inh: -1.1%

Results for CC1=CC(C)(C)NC(=S)N1c1ccccc1C ?
CtBP-E1A inh: -1.7; Gal4-VP16 FLuc: 0.2%[10 µM]; Six1-Eya2 blk: 1.1; p53 reactivator: 3.1%; RORg inh: 2.24µM*

What do the screens show for `COc1cccc(NC(=S)NCCN2CCOCC2)c1`?
CtBP-E1A inh: 15.2; Gal4-VP16 FLuc: 7.8%; Six1-Eya2 blk: 12.7; p53 reactivator: -3.1%; RORg inh: -24.6%

Results for CC1=C(O)C(=O)C(C2=C(O)C(=O)C(C)=C(O)C2=O)=C(O)C1=O ?
CtBP-E1A inh: -84.7*; Six1-Eya2 blk: -91.8*

What do the screens show for `COc1cc2nc(CN(CCC(C)C)Cc3nc4cc(OC)c(OC)cc4c(=O)[nH]3)[nH]c(=O)c2cc1OC`?
CtBP-E1A inh: -9.5; Gal4-VP16 FLuc: 6.31µM*; Six1-Eya2 blk: -1.7; p53 reactivator: -1.7%; RORg inh: 0.794µM*

Results for CCOc1ccc(/C=N/NC(=O)C(=O)NCc2ccco2)cc1 ?
CtBP-E1A inh: -2.7; Gal4-VP16 FLuc: 4.6%; Six1-Eya2 blk: 5.5; p53 reactivator: -4.5%; RORg inh: -29.5%

Results for Cc1cccc(/C=C(\C(=O)O)c2ccc(S(=O)(=O)N3CCCC3)s2)c1 ?
CtBP-E1A inh: 0.0; Six1-Eya2 blk: -0.4; p53 reactivator: -0.8%

How did NNc1nc(Nc2ccc([N+](=O)[O-])cc2)nc(N2CCCCCC2)n1 do in these assays?
Gal4-VP16 FLuc: 15.8µM*; Six1-Eya2 blk: 0.5; p53 reactivator: inconclusive; RORg inh: inconclusive

What do the screens show for `S=c1[nH]nc(-c2cc(-c3ccccc3)n[nH]2)n1/N=C/C=C/c1ccccc1`?
CtBP-E1A inh: -12.3; Gal4-VP16 FLuc: 17.7%; Six1-Eya2 blk: -9.0; p53 reactivator: 1.7%; RORg inh: -43.2%

What do the screens show for `Cc1cc(N2O[C@]34C=C[C@]25C[C@@H](O)CC[C@]5(C)C3CC[C@]2(C)[C@@H]([C@H](C)/C=C/[C@H](C)C(C)C)CC[C@H]24)no1` (some centres not stated)?
CtBP-E1A inh: -0.6; Six1-Eya2 blk: -2.0; p53 reactivator: -0.4%

Results for O=C(N/N=C/c1cccnc1)c1ccc2c(c1)OCCO2 ?
CtBP-E1A inh: 11.9; Gal4-VP16 FLuc: 14.1µM*; Six1-Eya2 blk: 1.9; p53 reactivator: inconclusive; RORg inh: inconclusive

What do the screens show for `Cc1cc2nc(C3CCCCC3)c(CC(C)(C)C)n2c(C)c1Br`?
CtBP-E1A inh: 1.2; Six1-Eya2 blk: -0.8

Results for C[C@H](CO)NC(=O)[C@H]1C[C@@H]1[C@H](NP(=O)(c1ccccc1)c1ccccc1)c1ccccc1 ?
Gal4-VP16 FLuc: 10.6%; RORg inh: 2.1%

What do the screens show for `COc1ccc(/C=C/C(=O)NC(=S)NCCc2ccc(OC)c(OC)c2)cc1`?
CtBP-E1A inh: 0.7; Gal4-VP16 FLuc: inconclusive; Six1-Eya2 blk: -0.7; p53 reactivator: 0.1%; RORg inh: 2.82µM*

Results for CC(=O)N/N=C/c1ccc([N+](=O)[O-])o1 ?
Gal4-VP16 FLuc: 3.55µM*; RORg inh: inconclusive

How did CCCCc1ccc(-c2ccc(Br)cc2)nc1 do in these assays?
CtBP-E1A inh: 80.5; Gal4-VP16 FLuc: -15.3%; Six1-Eya2 blk: 71.9; p53 reactivator: inconclusive; RORg inh: -11.8%

What do the screens show for `CC(C)OC(C)C`?
Gal4-VP16 FLuc: -0.2%; RORg inh: 2.9%

Results for COc1cccc(-c2nc(NC3CCNCC3)c3ccccc3n2)c1 ?
Gal4-VP16 FLuc: -12.1%; RORg inh: 0.2%

Results for CC(C)Cn1c(SCC(=O)Nc2cccc(S(N)(=O)=O)c2)nc2ccccc2c1=O ?
CtBP-E1A inh: -14.3; Gal4-VP16 FLuc: -8.5%; Six1-Eya2 blk: 8.5; p53 reactivator: -4.6%; RORg inh: 10µM*

What do the screens show for `COC(=O)c1ccc(CSCc2ccc(C(=O)OC)o2)o1`?
CtBP-E1A inh: -6.9; Gal4-VP16 FLuc: -4.7%; Six1-Eya2 blk: 0.0; p53 reactivator: -0.8%; RORg inh: 15.5%

What do the screens show for `CCCCOC(=O)Nc1nc2ccccc2s1`?
CtBP-E1A inh: 9.4; Gal4-VP16 FLuc: -19.5%; Six1-Eya2 blk: 0.7; p53 reactivator: 27.0%; RORg inh: inconclusive

What do the screens show for `O=C(CCC(=O)c1ccc(Oc2ccccc2)cc1)Nc1ccc(Cl)cc1Cl`?
CtBP-E1A inh: 2.3; Gal4-VP16 FLuc: 0.0%; Six1-Eya2 blk: 8.9; p53 reactivator: 2.8%; RORg inh: -1.5%

What do the screens show for `O=C(Nc1ccc(F)c(Cl)c1)c1cc(C2CCCCN2C(=O)c2cccs2)on1` (configuration not stated)?
CtBP-E1A inh: -22.7; Six1-Eya2 blk: 0.5

What do the screens show for `COc1cc(OC)cc(C(=O)OC/C(O)=C(\C#N)c2nc3ccccc3[nH]2)c1`?
CtBP-E1A inh: -6.2; Gal4-VP16 FLuc: 17.8µM*; Six1-Eya2 blk: -0.4; p53 reactivator: -6.9%; RORg inh: 6.31µM*
